Source: PubChem BioAssay AID624045 (National Center for Advancing Translational Sciences (NCATS), 2012)
Activity calls are given as the source filed them. Calls follow the shape of the dose curve; as a rule, active = well fitted inhibition curve with a large enough effect; inactive = flat fitted curve, though single readings scatter.

Target: Dual specificity tyrosine-phosphorylation-regulated kinase 1A (Homo sapiens) (UniProt Q13627)
Test: Reaction Biology data for inhibitors of DYRK1A: Probe SAR
Settings: Reaction Biology DYRK1A kinase assay, 10 uM ATP; series mostly up to 10 µM; activity change, negative = inhibition: at the top concentration
From the text: Alternative splicing of pre-mRNAs plays a major role in the regulation of eukaryotic gene expression. Alternative splicing is now thought to be one of the primary reasons for the complexity of higher organisms leading to an average of three protein isoforms per gene. Aberrant splicing can lead to a number of diseases and is known to play a role in rare genetic diseases such as progeria syndrome. Hutchinson-Gilford Progeria Syndrome (HGPS) is a pediatric premature aging disease caused by a spontaneous mutation in the lamin A/C (LMNA) gene due to a single point mutation in the lamin A gene effecting 1 in 4 million people. To identify both specific splicing modulators of the lamin A gene as well as general splicing modulators, a cell-based HTS assay was developed using a minigene reporter system (AIDs, 1459 & 1487). […] This AID summarizes the characterization of lead compounds in Dyrk1a. NIH Molecular Libraries Probe Production Centers Network [MLPCN] NIH Chemical Genomics Center [NCGC] MLPCN Grant: MH084827 Assay Submitter (PI): Tom Misteli
Compound IC50s were determined at Reaction Biology (http://www.reactionbiology.com) with ten concentration points starting at 10 uM in the assay using a 3-fold dilution series. The control compound staurosporine was also tested in the 10-dose IC50 mode with the same 3-fold serial dilution, again starting at 10 uM. All kinase reactions were performed using 10 uM ATP in the assay. 100% activity was taken from kinase reactions with DMSO alone (the vehicle used for compound stock solutions).

Potency, active:
Brc1cc(Br)cc(CNc2nccc(-c3ccc4c(c3)OCO4)n2)c1 10.7 nM
O=[N+]([O-])c1cc(Nc2nccc(-c3ccc4c(c3)OCO4)n2)cc(C(F)(F)F)c1 24.1 nM
Cc1nc(CN(C)c2ncnc3ccc(-c4ccc5c(c4)OCO5)cc23)cs1 5.2 nM
c1cc(-c2ccc3c(c2)OCO3)nc(Nc2ccc3c(c2)OCO3)n1 24.9 nM
Clc1ccc(CNc2nccc(-c3ccc4[nH]ncc4c3)n2)cc1Cl 128 nM
Clc1ccc(CNc2nccc(-c3ccc4cn[nH]c4c3)n2)cc1Cl 169 nM
c1nc(NCC2CCCO2)c2cc(-c3ccc4c(c3)OCO4)ccc2n1 (configuration not stated) 24.3 nM
c1cncc(CNc2ccnc(-c3ccc4cn[nH]c4c3)n2)c1 1430 nM
Clc1ccc(CNc2nccc(-c3ccc4c(c3)OCO4)n2)cc1Cl 26.3 nM
FC(F)(F)c1cc(Br)cc(Nc2nccc(-c3ccc4c(c3)OCO4)n2)c1 107 nM
Clc1cc(Cl)cc(CNc2ncncc2-c2ccc3c(c2)OCO3)c1 282 nM
Cc1c(-c2ccnc(NCc3cccnc3)n2)sc(=O)n1C 29.3 nM
COc1ccc(-c2ccnc(NCc3ccc(Cl)c(Cl)c3)n2)cc1 203 nM
FC(F)(F)c1cccc(Nc2nccc(-c3ccc4c(c3)OCO4)n2)c1 10.4 nM
COc1cccc(-c2ccnc(NCc3ccc(Cl)c(Cl)c3)n2)c1 4650 nM
Clc1ccc(CNc2nccc(-c3ccc4c(c3)OCCO4)n2)cc1Cl 18.2 nM
Cc1nc(CNc2ncnc3ccc(-c4ccc5c(c4)OCO5)cc23)cs1 33.3 nM
Cc1c(-c2ccnc(NCc3ccc(Cl)cc3)n2)sc(=O)n1C 62.9 nM
Clc1ccc(Nc2nccc(-c3ccc4c(c3)OCO4)n2)cc1 273 nM
Clc1ccc(CNc2ncncc2-c2ccc3c(c2)OCO3)cc1Cl 3450 nM
c1cncc(CNc2nccc(-c3ccc4[nH]ncc4c3)n2)c1 60.8 nM
c1cncc(CNc2ccnc(-c3ccc4[nH]ncc4c3)n2)c1 349 nM
Clc1ccc(CNc2ncncc2-c2ccc3c(c2)OCO3)cc1 4580 nM
Brc1ccc(CNc2nccc(-c3ccc4c(c3)OCO4)n2)cc1Br 79.3 nM
c1cncc(CNc2nccc(-c3ccc4c(c3)OCO4)n2)c1 7.1 nM
Clc1ccc(CNc2ccnc(-c3ccc4[nH]ncc4c3)n2)cc1Cl 2350 nM
COc1cccc(-c2ccnc(NCc3ccc(Cl)cc3)n2)c1 6360 nM
COc1ccc(-c2ccnc(NCc3ccc(Cl)cc3)n2)cc1 558 nM
Cc1nc(CN(C)c2ncnc3ccc(-c4ccc5[nH]ncc5c4)cc23)cs1 64.1 nM

Activity change, negative = inhibition, inactive:
COc1ccc(-c2ccnc(NCc3ccc(Cl)c(Cl)c3)n2)cc1OC -30.6%
c1cncc(CNc2ncncc2-c2ccc3c(c2)OCO3)c1 -50%
Clc1ccc(CNc2ccnc(-c3ccc4c(c3)OCO4)n2)cc1Cl -22.4%
